For two sequences, binding signal results are on record in article PMC7862700, “An all-to-all approach to the identification of sequence-specific readers for epigenetic DNA modifications on cytosine”.

Holding throughout (assay): DAPPL (digital affinity profiling via proximity ligation, sequencing); 10 mM Tris-HCl pH 7.5, 50 mM NaCl, 1 mM DTT, 4% glycerol, room temperature, 30 min; GST-TFs on glutathione beads, 16-mer random dsDNA library, 0.1% formaldehyde crosslink after washing; high values mean tight binding
Holding throughout (details): protein: recombinant; tags: N-terminal GST; dsDNA, one strand shown

One assay deals with ELF1 (Homo sapiens, UniProt P32519 1-619). A digest of the protocol:
(§1)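 GST fusions of human transcription factors were expressed in yeast and captured with glutathione beads. Once given DNA barcodes and pooled alongside a tag-only sample, they were incubated for 30 min at room temperature with 200 nmole of a random double-stranded 16-mer DNA library in Tris/NaCl/DTT/glycerol buffer, then washed, crosslinked (0.1% formaldehyde), proximity-ligated, PCR-amplified and sequenced on an Illumina NextSeq500. The binding signal of each hexamer is its read frequency for a factor divided by its frequency for the tag-only sample.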

The target in another assay is T1, FEV (Homo sapiens, UniProt Q99581 1-238).
T1 sequence: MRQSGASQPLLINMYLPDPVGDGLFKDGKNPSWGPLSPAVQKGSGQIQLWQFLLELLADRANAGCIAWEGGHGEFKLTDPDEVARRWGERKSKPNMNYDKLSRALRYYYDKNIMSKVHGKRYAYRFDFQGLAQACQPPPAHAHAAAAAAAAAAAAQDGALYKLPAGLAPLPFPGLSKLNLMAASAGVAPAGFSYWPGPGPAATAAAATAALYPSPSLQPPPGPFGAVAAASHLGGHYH
An outline of the steps: as §1

For a further assay, the target named is ETV5 (Homo sapiens, UniProt P41161 1-510). A digest of the protocol:
as §1

The target of another assay is ELF4 (Homo sapiens, UniProt Q99607 1-663). An outline of the steps:
as §1

A further assay concerns the target T2, ELK4 (Homo sapiens, UniProt P28324-2 1-405).
T2 sequence: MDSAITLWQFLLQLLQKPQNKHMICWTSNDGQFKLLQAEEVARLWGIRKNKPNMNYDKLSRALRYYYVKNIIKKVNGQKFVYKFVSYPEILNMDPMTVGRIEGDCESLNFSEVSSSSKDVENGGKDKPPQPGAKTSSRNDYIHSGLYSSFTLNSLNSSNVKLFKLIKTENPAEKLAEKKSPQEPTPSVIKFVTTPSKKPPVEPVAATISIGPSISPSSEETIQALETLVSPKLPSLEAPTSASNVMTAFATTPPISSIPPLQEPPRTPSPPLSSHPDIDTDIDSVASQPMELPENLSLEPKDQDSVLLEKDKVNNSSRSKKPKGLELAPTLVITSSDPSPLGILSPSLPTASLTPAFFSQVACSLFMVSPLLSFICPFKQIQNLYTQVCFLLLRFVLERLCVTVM
An outline of the steps: as §1

A further assay deals with T3, ETV3L (Homo sapiens, UniProt Q6ZN32 1-361).
T3 sequence: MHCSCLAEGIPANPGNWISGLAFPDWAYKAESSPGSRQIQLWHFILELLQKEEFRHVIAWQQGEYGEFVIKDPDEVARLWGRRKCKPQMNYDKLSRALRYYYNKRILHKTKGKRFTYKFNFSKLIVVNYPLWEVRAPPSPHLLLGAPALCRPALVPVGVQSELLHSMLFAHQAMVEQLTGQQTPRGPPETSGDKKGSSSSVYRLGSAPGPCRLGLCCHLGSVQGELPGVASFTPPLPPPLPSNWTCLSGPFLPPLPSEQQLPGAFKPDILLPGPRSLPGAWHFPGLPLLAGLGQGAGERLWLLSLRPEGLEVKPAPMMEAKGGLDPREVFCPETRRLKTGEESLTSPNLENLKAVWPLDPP
A digest of the protocol: as §1

The target in a further assay is T4, ETS2 (Homo sapiens, UniProt P15036 1-469).
T4 sequence: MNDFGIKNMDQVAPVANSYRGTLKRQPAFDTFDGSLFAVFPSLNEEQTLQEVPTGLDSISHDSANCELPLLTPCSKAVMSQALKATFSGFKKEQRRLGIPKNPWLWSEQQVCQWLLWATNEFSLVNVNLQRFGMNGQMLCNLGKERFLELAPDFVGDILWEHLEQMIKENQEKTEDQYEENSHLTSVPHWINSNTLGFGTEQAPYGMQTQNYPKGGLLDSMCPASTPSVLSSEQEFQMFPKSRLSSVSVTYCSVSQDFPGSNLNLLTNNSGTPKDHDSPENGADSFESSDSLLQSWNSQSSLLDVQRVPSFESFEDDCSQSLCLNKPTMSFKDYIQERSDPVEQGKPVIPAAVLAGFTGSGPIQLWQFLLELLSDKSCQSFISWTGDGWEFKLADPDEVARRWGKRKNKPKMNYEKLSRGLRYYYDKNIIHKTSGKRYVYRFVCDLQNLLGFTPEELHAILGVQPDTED
A digest of the protocol: as §1

The next assay has as its target ETV6 (Homo sapiens, UniProt P41212 1-452). An outline of the steps: as §1
A further assay concerns the target T5, ELK1 (Homo sapiens, UniProt P19419 1-428).
T5 sequence: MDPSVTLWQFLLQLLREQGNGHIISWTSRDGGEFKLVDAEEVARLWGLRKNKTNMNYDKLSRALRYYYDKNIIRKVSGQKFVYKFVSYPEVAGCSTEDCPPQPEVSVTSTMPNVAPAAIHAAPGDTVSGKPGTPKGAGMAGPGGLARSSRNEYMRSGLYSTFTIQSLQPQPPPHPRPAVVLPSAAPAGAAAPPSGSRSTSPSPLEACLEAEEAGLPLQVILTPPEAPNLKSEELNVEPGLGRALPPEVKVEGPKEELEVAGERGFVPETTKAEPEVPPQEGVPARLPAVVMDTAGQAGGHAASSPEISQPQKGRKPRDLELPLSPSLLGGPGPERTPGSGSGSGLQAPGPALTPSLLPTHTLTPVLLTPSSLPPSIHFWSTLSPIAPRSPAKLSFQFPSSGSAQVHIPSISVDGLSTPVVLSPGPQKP
An outline of the steps: as §1

The target in another assay is T6, ERG (Homo sapiens, UniProt P11308 1-479).
T6 sequence: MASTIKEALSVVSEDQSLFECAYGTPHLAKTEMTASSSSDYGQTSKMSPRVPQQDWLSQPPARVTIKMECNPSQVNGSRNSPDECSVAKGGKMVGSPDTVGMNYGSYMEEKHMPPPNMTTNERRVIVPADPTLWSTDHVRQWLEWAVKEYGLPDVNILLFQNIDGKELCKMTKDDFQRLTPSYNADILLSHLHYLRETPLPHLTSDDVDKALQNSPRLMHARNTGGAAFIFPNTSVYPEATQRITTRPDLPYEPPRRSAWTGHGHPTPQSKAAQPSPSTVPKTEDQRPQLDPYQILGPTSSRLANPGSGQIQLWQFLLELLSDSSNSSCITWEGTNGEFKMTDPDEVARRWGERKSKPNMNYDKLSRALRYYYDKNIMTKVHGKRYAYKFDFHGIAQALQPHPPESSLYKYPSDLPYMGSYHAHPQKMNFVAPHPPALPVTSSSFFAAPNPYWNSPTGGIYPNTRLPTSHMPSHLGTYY
A digest of the protocol: as §1

In the next assay the target is T7, EHF (Homo sapiens, UniProt Q9NZC4 1-300).
T7 sequence: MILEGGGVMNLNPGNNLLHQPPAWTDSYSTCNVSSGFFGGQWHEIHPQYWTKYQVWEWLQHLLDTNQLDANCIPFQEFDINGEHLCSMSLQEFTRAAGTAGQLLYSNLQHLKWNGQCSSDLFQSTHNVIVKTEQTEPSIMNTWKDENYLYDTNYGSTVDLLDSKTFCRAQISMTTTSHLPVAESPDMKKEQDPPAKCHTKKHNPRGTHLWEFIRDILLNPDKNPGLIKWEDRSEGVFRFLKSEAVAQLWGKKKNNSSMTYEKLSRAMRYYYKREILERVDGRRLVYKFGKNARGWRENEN
A digest of the protocol: as §1

Another assay concerns the target SPIB (Homo sapiens, UniProt Q01892 1-262). An outline of the steps: as §1
Another assay concerns the target T8, ETV2 (Homo sapiens, UniProt O00321 1-342).
T8 sequence: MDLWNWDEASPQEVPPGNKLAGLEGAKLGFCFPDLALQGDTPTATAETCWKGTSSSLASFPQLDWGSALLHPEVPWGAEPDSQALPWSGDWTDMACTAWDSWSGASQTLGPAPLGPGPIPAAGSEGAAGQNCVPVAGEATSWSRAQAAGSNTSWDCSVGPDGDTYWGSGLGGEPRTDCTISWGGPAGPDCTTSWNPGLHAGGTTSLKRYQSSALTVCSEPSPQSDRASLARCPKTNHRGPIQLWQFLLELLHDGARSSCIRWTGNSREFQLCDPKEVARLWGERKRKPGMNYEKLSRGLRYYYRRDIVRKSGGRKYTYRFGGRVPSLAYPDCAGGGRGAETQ
An outline of the steps: as §1

A further assay deals with ETV1 (Homo sapiens, UniProt P50549 1-477). An outline of the steps:
as §1

A further assay addresses T9, ERF (Homo sapiens, UniProt P50548 1-548).
T9 sequence: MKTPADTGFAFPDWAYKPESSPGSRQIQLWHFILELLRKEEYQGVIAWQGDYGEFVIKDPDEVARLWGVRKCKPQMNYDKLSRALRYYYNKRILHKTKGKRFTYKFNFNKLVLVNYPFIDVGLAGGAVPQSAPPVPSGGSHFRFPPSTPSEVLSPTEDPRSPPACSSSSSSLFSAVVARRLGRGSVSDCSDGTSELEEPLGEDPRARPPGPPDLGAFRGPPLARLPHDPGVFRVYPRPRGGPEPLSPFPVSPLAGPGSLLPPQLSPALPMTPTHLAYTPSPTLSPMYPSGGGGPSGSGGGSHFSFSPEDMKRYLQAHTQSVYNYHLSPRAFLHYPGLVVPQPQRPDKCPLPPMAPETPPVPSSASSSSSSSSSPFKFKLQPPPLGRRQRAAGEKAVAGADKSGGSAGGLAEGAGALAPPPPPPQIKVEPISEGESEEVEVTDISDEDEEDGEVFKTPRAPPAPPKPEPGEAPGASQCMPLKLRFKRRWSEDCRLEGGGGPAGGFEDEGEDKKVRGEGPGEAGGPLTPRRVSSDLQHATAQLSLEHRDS
A digest of the protocol:
as §1

For a further assay, the target named is T10, SPDEF (Homo sapiens, UniProt O95238 1-335).
T10 sequence: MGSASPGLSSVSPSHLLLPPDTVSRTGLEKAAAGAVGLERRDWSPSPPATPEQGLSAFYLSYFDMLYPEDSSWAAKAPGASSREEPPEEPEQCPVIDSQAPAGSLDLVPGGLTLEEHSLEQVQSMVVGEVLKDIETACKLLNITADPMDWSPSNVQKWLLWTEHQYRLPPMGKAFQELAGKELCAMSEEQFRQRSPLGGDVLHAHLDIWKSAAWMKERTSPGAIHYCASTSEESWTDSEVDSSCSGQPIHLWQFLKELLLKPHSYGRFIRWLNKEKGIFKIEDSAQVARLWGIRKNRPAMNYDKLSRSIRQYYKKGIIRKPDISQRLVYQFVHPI
A digest of the protocol: as §1

The target of the next assay is T11, ETV3 (Homo sapiens, UniProt P41162-2 1-143).
T11 sequence: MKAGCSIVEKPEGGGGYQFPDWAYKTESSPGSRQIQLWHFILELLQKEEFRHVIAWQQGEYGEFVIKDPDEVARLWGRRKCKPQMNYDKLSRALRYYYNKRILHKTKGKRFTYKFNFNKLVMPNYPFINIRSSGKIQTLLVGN
An outline of the steps: as §1

Sequence of ETV5 (P41161 whole entry): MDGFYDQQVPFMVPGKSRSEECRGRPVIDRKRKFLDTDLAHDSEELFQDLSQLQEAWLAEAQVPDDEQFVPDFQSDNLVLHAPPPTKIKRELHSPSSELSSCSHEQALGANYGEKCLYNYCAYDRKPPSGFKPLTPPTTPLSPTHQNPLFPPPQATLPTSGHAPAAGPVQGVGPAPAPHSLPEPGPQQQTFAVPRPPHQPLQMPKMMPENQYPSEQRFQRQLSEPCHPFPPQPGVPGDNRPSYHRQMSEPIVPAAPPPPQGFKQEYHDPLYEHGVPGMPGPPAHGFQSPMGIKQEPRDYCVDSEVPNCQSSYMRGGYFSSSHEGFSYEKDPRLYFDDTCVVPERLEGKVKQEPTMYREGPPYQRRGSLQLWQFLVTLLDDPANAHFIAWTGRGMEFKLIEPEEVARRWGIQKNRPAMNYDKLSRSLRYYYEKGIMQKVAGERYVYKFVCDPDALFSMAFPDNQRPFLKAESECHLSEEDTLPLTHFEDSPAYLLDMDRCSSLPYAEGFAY
Sequence of ELF1 (P32519 whole entry, the tested form may be a part): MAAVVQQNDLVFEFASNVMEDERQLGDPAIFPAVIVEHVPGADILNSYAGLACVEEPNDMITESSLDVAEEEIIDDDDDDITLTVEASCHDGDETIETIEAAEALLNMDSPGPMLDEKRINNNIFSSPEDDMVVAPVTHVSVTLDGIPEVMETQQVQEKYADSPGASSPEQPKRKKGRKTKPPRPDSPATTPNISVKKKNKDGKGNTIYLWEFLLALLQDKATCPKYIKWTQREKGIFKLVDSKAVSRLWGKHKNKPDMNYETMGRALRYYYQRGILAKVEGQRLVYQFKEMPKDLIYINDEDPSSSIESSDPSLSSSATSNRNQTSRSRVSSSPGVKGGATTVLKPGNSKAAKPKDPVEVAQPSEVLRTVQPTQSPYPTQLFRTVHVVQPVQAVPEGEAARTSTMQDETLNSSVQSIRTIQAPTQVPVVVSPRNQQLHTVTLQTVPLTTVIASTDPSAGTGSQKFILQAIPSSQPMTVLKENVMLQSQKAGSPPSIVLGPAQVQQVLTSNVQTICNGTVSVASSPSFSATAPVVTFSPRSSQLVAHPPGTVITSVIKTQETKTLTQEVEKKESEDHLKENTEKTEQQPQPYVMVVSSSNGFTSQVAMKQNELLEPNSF
Sequence of ETV6 (P41212 whole entry): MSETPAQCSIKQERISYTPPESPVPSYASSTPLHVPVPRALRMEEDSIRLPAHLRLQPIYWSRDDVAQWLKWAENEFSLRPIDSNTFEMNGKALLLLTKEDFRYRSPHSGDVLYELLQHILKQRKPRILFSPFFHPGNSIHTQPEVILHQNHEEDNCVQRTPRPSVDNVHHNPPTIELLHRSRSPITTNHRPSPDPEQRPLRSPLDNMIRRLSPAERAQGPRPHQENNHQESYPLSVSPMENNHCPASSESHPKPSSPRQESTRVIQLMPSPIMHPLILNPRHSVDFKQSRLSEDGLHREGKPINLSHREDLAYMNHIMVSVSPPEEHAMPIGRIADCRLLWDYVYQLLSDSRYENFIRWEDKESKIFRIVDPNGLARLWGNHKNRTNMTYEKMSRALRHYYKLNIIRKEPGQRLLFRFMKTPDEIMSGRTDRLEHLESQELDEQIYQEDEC
Sequence of ETV1 (P50549 whole entry): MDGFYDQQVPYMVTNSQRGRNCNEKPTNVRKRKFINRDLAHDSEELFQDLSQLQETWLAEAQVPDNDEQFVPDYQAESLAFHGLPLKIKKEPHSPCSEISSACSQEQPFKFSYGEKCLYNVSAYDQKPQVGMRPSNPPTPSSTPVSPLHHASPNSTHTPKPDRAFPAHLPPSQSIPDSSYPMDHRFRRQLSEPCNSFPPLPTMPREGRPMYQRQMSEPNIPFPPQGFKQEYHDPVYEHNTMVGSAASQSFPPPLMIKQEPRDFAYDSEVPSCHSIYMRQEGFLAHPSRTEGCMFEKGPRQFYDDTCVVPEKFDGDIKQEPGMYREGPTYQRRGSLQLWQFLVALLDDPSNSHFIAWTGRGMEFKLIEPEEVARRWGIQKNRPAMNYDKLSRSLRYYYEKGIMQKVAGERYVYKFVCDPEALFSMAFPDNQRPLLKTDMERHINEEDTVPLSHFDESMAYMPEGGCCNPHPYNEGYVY
Sequence of SPIB (Q01892 whole entry): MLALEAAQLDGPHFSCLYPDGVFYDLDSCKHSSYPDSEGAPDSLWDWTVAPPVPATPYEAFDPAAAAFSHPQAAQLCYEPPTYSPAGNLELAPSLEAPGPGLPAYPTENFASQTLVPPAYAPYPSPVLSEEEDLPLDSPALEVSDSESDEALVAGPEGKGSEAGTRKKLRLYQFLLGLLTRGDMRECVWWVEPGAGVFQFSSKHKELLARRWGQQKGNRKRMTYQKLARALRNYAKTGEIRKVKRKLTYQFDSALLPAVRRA
Sequence of ELF4 (Q99607 whole entry): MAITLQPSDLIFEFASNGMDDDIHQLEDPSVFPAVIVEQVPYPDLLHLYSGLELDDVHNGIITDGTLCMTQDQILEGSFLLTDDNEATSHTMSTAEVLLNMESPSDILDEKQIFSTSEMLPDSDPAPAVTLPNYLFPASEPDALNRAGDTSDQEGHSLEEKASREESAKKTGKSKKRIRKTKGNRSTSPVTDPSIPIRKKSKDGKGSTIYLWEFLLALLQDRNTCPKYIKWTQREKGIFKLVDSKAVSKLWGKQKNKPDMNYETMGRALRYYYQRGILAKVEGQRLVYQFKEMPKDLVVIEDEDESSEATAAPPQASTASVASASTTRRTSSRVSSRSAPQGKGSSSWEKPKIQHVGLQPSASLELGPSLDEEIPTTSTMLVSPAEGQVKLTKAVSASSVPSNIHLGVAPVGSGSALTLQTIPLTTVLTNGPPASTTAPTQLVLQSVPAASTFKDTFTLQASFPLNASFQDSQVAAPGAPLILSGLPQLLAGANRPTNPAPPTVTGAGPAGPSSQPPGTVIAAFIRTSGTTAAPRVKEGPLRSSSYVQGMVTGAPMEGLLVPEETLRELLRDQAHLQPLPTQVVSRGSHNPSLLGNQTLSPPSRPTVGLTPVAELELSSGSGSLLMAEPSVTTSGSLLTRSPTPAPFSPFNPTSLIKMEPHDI

In the case of TGGGCA, the binding signal was 1.06 fold enrichment (6-mer frequency, TF over GST control) with ELF1; 1.01 fold enrichment (6-mer frequency, TF over GST control) in the assay with FEV; 1.04 fold enrichment (6-mer frequency, TF over GST control) with ETV5; 1.04 fold enrichment (6-mer frequency, TF over GST control) with ELF4; 1.06 fold enrichment (6-mer frequency, TF over GST control) with ELK4; 1.04 fold enrichment (6-mer frequency, TF over GST control) in the assay with ETV3L. Also, the binding signal with ETS2 was 1.04 fold enrichment (6-mer frequency, TF over GST control); in the assay with ETV6 it was 1.02 fold enrichment (6-mer frequency, TF over GST control).
For the sequence CGACTG, the binding signal was 1.13 fold enrichment (6-mer frequency, TF over GST control) with ELK1; 1.05 fold enrichment (6-mer frequency, TF over GST control) with ERG; 1.08 fold enrichment (6-mer frequency, TF over GST control) in the assay with ELF1; 1.02 fold enrichment (6-mer frequency, TF over GST control) with EHF; 1.05 fold enrichment (6-mer frequency, TF over GST control) in the assay with SPIB; 1.1 fold enrichment (6-mer frequency, TF over GST control) in the assay with FEV. Moreover, the binding signal with ETV5 is 1.06 fold enrichment (6-mer frequency, TF over GST control); with ELK4, 1.22 fold enrichment (6-mer frequency, TF over GST control); with ETV2, 1.19 fold enrichment (6-mer frequency, TF over GST control); with ETV1, 1.13 fold enrichment (6-mer frequency, TF over GST control); with ERF, 1.17 fold enrichment (6-mer frequency, TF over GST control); with ETV3L, 1.07 fold enrichment (6-mer frequency, TF over GST control). The binding signal in the assay with ETS2 was 1.08 fold enrichment (6-mer frequency, TF over GST control); with SPDEF it was 1.06 fold enrichment (6-mer frequency, TF over GST control); in the assay with ETV3, 1.05 fold enrichment (6-mer frequency, TF over GST control); with ETV6, 1.02 fold enrichment (6-mer frequency, TF over GST control).
